# The panel holds about 83,000 compounds, 20% with a hit somewhere; the sample as a whole holds those more often.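 Note: values are percent growth. 100 is the growth of untreated cells, values between 100 and 0 indicate rising inhibition; between -100 and 0 indicates cell death.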 Values without a mark were called inactive. Calls of active or inactive are those of the source. Rule for the calls: active = growth percent below 10; inactive = the rest.
# Key:
# Assay in all cases: NCI-60 one-dose screen, 48 h (100 = growth as untreated, 0 = no growth, -100 = all killed)
# Settings in all cases: 10 µM unless noted
# [1] = system: T-47D breast
# [2] = system: BT-549 breast
# [3] = system: MDA-MB-435 melanoma
# [4] = system: SW-620 colon
# [5] = system: MCF7 breast
# [6] = system: HCT-116 colon
# [7] = system: HCC-2998 colon
# [8] = system: KM12 colon
Compound,growth [1],growth [2],growth [3],growth [4],growth [5],growth [6],growth [7],growth [8]
COc1ccc2nc3cc(Cl)ccc3c(N3CCN(c4nccc(NCc5ccccc5)n4)CC3)c2c1,41.8%,27.5%,73.9%,68%,24.6%,25.8%,84.3%,77%
COc1cnc2c(c1)C(=O)c1c-2n(CCCN2CCN(C)CC2)c(=O)c2cc([N+](=O)[O-])ccc12,-57.2% (active),-54.6% (active),-93.8% (active),-73% (active),-40.1% (active),-83.8% (active),95.1%,-29% (active)
CC(=O)OC1Oc2cc(C)c(C)cc2-c2oc(=O)c(-c3cc4ccc(N(C)C)cc4oc3=O)cc21 (stereo not given),26.3%,59.3%,72.6%,104%,78.6%,48.3%,106%,94.5%
C(=N\Nc1ccccn1)/c1ccccn1,22.8%,-16.8% (active),33.6%,37.4%,12.4%,4.73% (active),19.2%,29.6%
CC/C=C\C[C@H](F)C/C=C1/C(=O)C=C[C@@H]1C/C=C\CCCC(=O)O,71.9%,68.8%,21.6%,30.9%,22.6%,-15.7% (active),81.9%,22.3%
CNCCCn1c2c(c3ccc([N+](=O)[O-])cc3c1=O)C(=O)c1cc(OC)cnc1-2,-7.15% (active),-25.6% (active),-76.7% (active),-34.1% (active),0.912% (active),-53.9% (active),11.1%,-4.18% (active)
NC(=S)N/N=C/c1ccc(OCc2ccccc2)cc1,20.8%,58.4%,74%,66.2%,52.1%,52.5%,79.2%,84.6%
CN(CC(=O)N(Cc1ccc(C2CCCCC2)cc1)c1ccc(C(=O)NO)cc1)S(=O)(=O)c1c(F)c(F)c(F)c(F)c1F,11.2%,93%,99.1%,20.1%,24.9%,75.6%,84.2%,99.4%
O=C1C2CC=CCC2C(=O)N1CNc1ccc(Cl)cc1 (stereo not given),86.2%,84.1%,108%,94%,102%,90.1%,98.8%,104%
CS(=O)(CCCCN=C=S)=NC(=O)c1c(F)c(F)c(F)c(F)c1F (stereo not given),44.2%,97.1%,99.1%,74.5%,12.8%,86.4%,94%,54.2%
Cc1nc2sc(C(=O)Nc3cccc4c3OCCO4)c(N)c2cc1C(C)O (stereo not given),-13.2% (active),56.1%,-39.2% (active),22.4%,11.2%,31.3%,66.5%,20.7%
COc1cccc(-n2cc(-c3nc(Nc4cc(C)[nH]n4)c4ccccc4n3)nn2)c1,17.6%,49.3%,34%,66.5%,37.6%,41.5%,44.5%,23%
CCCCNP1(NCCCC)=NP(NCCCC)(NCCCC)=NP(NCCCC)(NCCCC)=NP(NCCCC)(NCCCC)=N1,-5.86% (active),45.4%,6.7% (active),6.12% (active),-7.14% (active),0.711% (active),-24.9% (active),-24.7% (active)
Nc1cc(O)cc2cccnc12,83.9%,87%,-9.72% (active),79.7%,55.8%,80.3%,100%,99.8%
COc1cccc(/C=C2/C(=O)N(Cc3ccco3)SC2=S)c1OC,81.2%,89.7%,84.6%,98.4%,47.3%,86.4%,108%,92.2%
COc1ccc(/C=N\NC(=O)c2ccncc2)cc1O,87.3%,98.1%,98.5%,107%,95.7%,94.1%,101%,94.2%
COc1cc(/C=N\NC(=O)CN2CCN(c3cc4c(cc3F)c(=O)c(C(=O)N/N=C/c3ccc(O)c(OC)c3)cn4C3CC3)CC2)ccc1O,-1.62% (active),56%,55%,57.2%,12.5%,53.6%,7.72% (active),20.5%
CCCCCCCCOC(=O)CC[C@@H](C)[C@H]1CC[C@H]2[C@@H]3[C@H](OC(=O)CCN)C[C@@H]4C[C@H](OC(=O)CCN)CC[C@]4(C)[C@H]3C[C@H](OC(=O)CCN)[C@]12C,88.8%,124%,74.1%,20%,10.8%,49.3%,84.2%,77.8%
COC1/C=C\OC2(C)Oc3c(C)c(O)c4c(O)c(c(CN(C)CCO)c(O)c4c3C2=O)NC(=O)/C(C)=C\C=C/C(C)C(O)C(C)C(O)C(C)C(OC(C)=O)C1C (stereo not given),89.3%,105%,111%,105%,91.6%,107%,121%,106%
O=C1Nc2ccccc2C12CC(c1ccc(Cl)cc1)=NN2 (stereo not given),91.1%,98.5%,98.8%,106%,91.4%,95.3%,108%,110%
c1ccc(CSc2ncnc3nc[nH]c23)nc1,107%,122%,92.3%,113%,99.7%,93.1%,125%,106%
CN(C)c1ccc(C2Nc3ccccc3-n3cccc32)cc1 (stereo not given),55.6%,99.8%,96.5%,97.6%,38.4%,97.4%,85.2%,97.7%
C(=N\Nc1nnn(Cc2ccccc2)n1)/c1ccccc1,45.6%,46.5%,-26.1% (active),35.2%,27.5%,43.8%,45.6%,19.4%
O=C1C=CC(=O)c2c1nc1n2CCCC1,86.7%,95.2%,-68.5% (active),62.3%,57.8%,91.9%,57.6%,75%
CCNS(=O)(=O)c1ncnc2nc[nH]c12,104%,129%,101%,101%,102%,117%,114%,119%
